# Reference: the supplement of paper PMC12282887
# ± gives the standard deviation of the averaged measurements.
# Columns and labels:
# Test in all cases: promoter activity interaction Z-score (Lux/OD deviation from empty-vector control); higher = stronger promoter induction by the compound
# [1] = system: E. coli BW25113 acrABp lux reporter
# Procedure, shortened: (§1)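 At 37°C, E. coli BW25113 reporter cultures in 40 µl LB Lennox in 384-well plates were read for OD600 and luminescence every 30 min for 12 h. Windows were 0–8 h for wild type and 1–9 h for deletion strains, and wells under 10% of the median growth value were removed. The score is the Z-transformed residual of growth-normalised luminescence against a control fit.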
# [2] = system: E. coli BW25113 micFp lux reporter
# Procedure, shortened: as §1
# [3] = system: E. coli BW25113 ompFp lux reporter
# Procedure, shortened: as §1
# [4] = system: E. coli BW25113 robp lux reporter
# Procedure, shortened: as §1
# [5] = system: E. coli BW25113 soxSp lux reporter
# Procedure, shortened: as §1
# [6] = system: E. coli BW25113 tolCp lux reporter
# Procedure, shortened: as §1
# [7] = 13.3 µg/ml, genetic background: wild type
# [8] = 13.3 µg/ml, genetic background: ΔmarA
# [9] = 13.3 µg/ml, genetic background: Δrob
# [10] = 13.3 µg/ml, genetic background: ΔsoxS
# [11] = 26.6 µg/ml, genetic background: wild type
# [12] = 26.6 µg/ml, genetic background: ΔmarA
# [13] = 26.6 µg/ml, genetic background: Δrob
# [14] = 26.6 µg/ml, genetic background: ΔsoxS
# [15] = 53.2 µg/ml, genetic background: wild type
# [16] = 53.2 µg/ml, genetic background: ΔmarA
# [17] = 53.2 µg/ml, genetic background: Δrob
# [18] = 53.2 µg/ml, genetic background: ΔsoxS
# [19] = 106.3 µg/ml, genetic background: wild type
# [20] = 106.3 µg/ml, genetic background: ΔmarA
# [21] = 106.3 µg/ml, genetic background: Δrob
# [22] = 106.3 µg/ml, genetic background: ΔsoxS
smiles,measurement,setting,value
NCCc1c[nH]c2ccc(O)cc12 [Serotonine],promoter activity interaction Z-score,[1]; [7],-0.00265 ± 0.11
same,promoter activity interaction Z-score,[1]; [8],-0.788 ± 0.29
same,promoter activity interaction Z-score,[1]; [9],-0.254 ± 0.091
same,promoter activity interaction Z-score,[1]; [10],-0.249 ± 0.17
same,promoter activity interaction Z-score,[1]; [11],0.0217 ± 0.063
same,promoter activity interaction Z-score,[1]; [12],-0.85 ± 0.58
same,promoter activity interaction Z-score,[1]; [13],-0.276 ± 0.24
same,promoter activity interaction Z-score,[1]; [14],-0.0282 ± 0.36
same,promoter activity interaction Z-score,[1]; [15],-0.325 ± 0.06
same,promoter activity interaction Z-score,[1]; [16],-0.49 ± 0.22
same,promoter activity interaction Z-score,[1]; [17],-0.415 ± 0.17
same,promoter activity interaction Z-score,[1]; [18],-0.545 ± 0.3
same,promoter activity interaction Z-score,[1]; [19],0.00625 ± 0.31
same,promoter activity interaction Z-score,[1]; [20],-0.338 ± 0.23
same,promoter activity interaction Z-score,[1]; [21],-0.109 ± 0.092
same,promoter activity interaction Z-score,[1]; [22],-0.397 ± 0.11
same,promoter activity interaction Z-score,[2]; [7],-0.241 ± 0.065
same,promoter activity interaction Z-score,[2]; [8],-0.0379 ± 0.032
same,promoter activity interaction Z-score,[2]; [9],-0.00374 ± 0.19
same,promoter activity interaction Z-score,[2]; [10],-0.156 ± 0.27
same,promoter activity interaction Z-score,[2]; [11],0.00853 ± 0.19
same,promoter activity interaction Z-score,[2]; [12],0.0453 ± 0.21
same,promoter activity interaction Z-score,[2]; [13],0.0253 ± 0.12
same,promoter activity interaction Z-score,[2]; [14],-0.0552 ± 0.27
same,promoter activity interaction Z-score,[2]; [15],-0.712 ± 0.14
same,promoter activity interaction Z-score,[2]; [16],0.105 ± 0.08
same,promoter activity interaction Z-score,[2]; [17],-0.0954 ± 0.018
same,promoter activity interaction Z-score,[2]; [18],-0.396 ± 0.062
same,promoter activity interaction Z-score,[2]; [19],-0.289 ± 0.23
same,promoter activity interaction Z-score,[2]; [20],0.0717 ± 0.036
same,promoter activity interaction Z-score,[2]; [21],-0.13 ± 0.074
same,promoter activity interaction Z-score,[2]; [22],-0.339 ± 0.011
same,promoter activity interaction Z-score,[3]; [7],-0.556 ± 0.15
same,promoter activity interaction Z-score,[3]; [8],-0.881 ± 0.092
same,promoter activity interaction Z-score,[3]; [9],-0.716 ± 0.021
same,promoter activity interaction Z-score,[3]; [10],-0.309 ± 0.16
same,promoter activity interaction Z-score,[3]; [11],-0.212 ± 0.059
same,promoter activity interaction Z-score,[3]; [12],-0.69 ± 0.35
same,promoter activity interaction Z-score,[3]; [13],-1.16 ± 0.13
same,promoter activity interaction Z-score,[3]; [14],-0.158 ± 0.048
same,promoter activity interaction Z-score,[3]; [15],-0.996 ± 0.15
same,promoter activity interaction Z-score,[3]; [16],-0.794 ± 0.068
same,promoter activity interaction Z-score,[3]; [17],-0.999 ± 0.19
same,promoter activity interaction Z-score,[3]; [18],-0.802 ± 0.085
same,promoter activity interaction Z-score,[3]; [19],-0.733 ± 0.22
same,promoter activity interaction Z-score,[3]; [20],-0.818 ± 0.24
same,promoter activity interaction Z-score,[3]; [21],-0.632 ± 0.014
same,promoter activity interaction Z-score,[3]; [22],-0.689 ± 0.16
same,promoter activity interaction Z-score,[4]; [7],-0.357 ± 0.24
same,promoter activity interaction Z-score,[4]; [8],-0.786 ± 0.2
same,promoter activity interaction Z-score,[4]; [9],-0.355 ± 0.17
same,promoter activity interaction Z-score,[4]; [10],0.188 ± 0.045
same,promoter activity interaction Z-score,[4]; [11],0.207 ± 0.12
same,promoter activity interaction Z-score,[4]; [12],-0.465 ± 0.14
same,promoter activity interaction Z-score,[4]; [13],-0.388 ± 0.26
same,promoter activity interaction Z-score,[4]; [14],0.275 ± 0.77
same,promoter activity interaction Z-score,[4]; [15],-0.669 ± 0.27
same,promoter activity interaction Z-score,[4]; [16],-0.144 ± 0.64
same,promoter activity interaction Z-score,[4]; [17],-0.179 ± 0.34
same,promoter activity interaction Z-score,[4]; [18],-0.554 ± 0.4
same,promoter activity interaction Z-score,[4]; [19],0.176 ± 0.072
same,promoter activity interaction Z-score,[4]; [20],0.574 ± 0.46
same,promoter activity interaction Z-score,[4]; [21],0.0481 ± 0.46
same,promoter activity interaction Z-score,[4]; [22],-0.714 ± 0.32
same,promoter activity interaction Z-score,[5]; [7],-0.18 ± 0.0085
same,promoter activity interaction Z-score,[5]; [8],-0.19 ± 0.0051
same,promoter activity interaction Z-score,[5]; [9],-0.045 ± 0.2
same,promoter activity interaction Z-score,[5]; [10],-0.24 ± 0.11
same,promoter activity interaction Z-score,[5]; [11],-0.101 ± 0.061
same,promoter activity interaction Z-score,[5]; [12],-0.181 ± 0.093
same,promoter activity interaction Z-score,[5]; [13],-0.254 ± 0.35
same,promoter activity interaction Z-score,[5]; [14],-0.331 ± 0.17
same,promoter activity interaction Z-score,[5]; [15],-0.456 ± 0.097
same,promoter activity interaction Z-score,[5]; [16],-0.276 ± 0.14
same,promoter activity interaction Z-score,[5]; [17],-0.264 ± 0.11
same,promoter activity interaction Z-score,[5]; [18],-0.531 ± 0.027
same,promoter activity interaction Z-score,[5]; [19],-0.199 ± 0.16
same,promoter activity interaction Z-score,[5]; [20],-0.243 ± 0.18
same,promoter activity interaction Z-score,[5]; [21],-0.285 ± 0.11
same,promoter activity interaction Z-score,[5]; [22],-0.676 ± 0.071
same,promoter activity interaction Z-score,[6]; [7],-0.64 ± 0.46
same,promoter activity interaction Z-score,[6]; [8],-0.135 ± 0.24
same,promoter activity interaction Z-score,[6]; [9],0.259 ± 1.6
same,promoter activity interaction Z-score,[6]; [10],-0.321 ± 0.043
same,promoter activity interaction Z-score,[6]; [11],0.564 ± 0.026
same,promoter activity interaction Z-score,[6]; [12],-0.00904 ± 0.37
same,promoter activity interaction Z-score,[6]; [13],-0.3 ± 0.55
same,promoter activity interaction Z-score,[6]; [14],0.737 ± 0.3
same,promoter activity interaction Z-score,[6]; [15],-0.749 ± 0.61
same,promoter activity interaction Z-score,[6]; [16],-0.0593 ± 0.84
same,promoter activity interaction Z-score,[6]; [17],-0.236 ± 1.2
same,promoter activity interaction Z-score,[6]; [18],-0.229 ± 1.1
same,promoter activity interaction Z-score,[6]; [19],-0.235 ± 0.56
same,promoter activity interaction Z-score,[6]; [20],0.575 ± 0.063
same,promoter activity interaction Z-score,[6]; [21],-0.637 ± 0.9
same,promoter activity interaction Z-score,[6]; [22],-0.781 ± 0.14
